Results reported in PubChem BioAssay AID1159580 (chemical genetic matrix, 2015).
Several values for one entry are separate records, joined by “and”; a condition that tells them apart may be missing. Identical values can stand only once. The campaign covered roughly 5,500 compounds. About 2,000 (36%) were called active. Roughly 18% stayed inconclusive and do not appear here. Cut-off read from the data, not from the text of the source: active = normalized growth mostly below about 0.91 (no sharp cut-off); inconclusive = no clear call, values can overlap the other calls; inactive = mostly above about 0.92. The list shows a part of the results.

Assay: chemical genetic growth profiling, strain panel (AID 1159580);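 note: tested at 20 µM; growth read once vehicle control cultures reached saturation at 30 °C; 1 = growth at the plate median or of vehicle wells; lower values mean less growth of the strain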
Conditions: growth OD
[1] = S. cerevisiae deletion strains, locus YHR030C, strain SLT2, stronger effect = lower value
[2] = S. cerevisiae deletion strains, locus YHR079C, strain IRE1, stronger effect = lower value
[3] = S. cerevisiae deletion strains, locus YJL095W, strain BCK1, stronger effect = lower value
[4] = S. cerevisiae deletion strains, locus YJR066W, strain TOR1, stronger effect = lower value
[5] = S. cerevisiae deletion strains, locus YLR113W, strain HOG1, stronger effect = lower value
[6] = S. cerevisiae deletion strains, locus YNL183C, strain NPR1, stronger effect = lower value
[7] = S. cerevisiae deletion strains, locus YOR231W, strain MKK1, stronger effect = lower value
[8] = S. cerevisiae deletion strains, locus YPL256C, strain CLN2, stronger effect = lower value

Measured: normalized growth

CC(=O)Nc1ccc(OCC(O)CNC(C)C)cc1 (configuration not stated)
inactive: S. cerevisiae deletion strains, locus YBR021W, strain FUR4, stronger effect = lower value 1.01 | S. cerevisiae deletion strains, locus YBR229C, strain ROT2, stronger effect = lower value 1 | S. cerevisiae deletion strains, locus YCL029C, strain bik1, stronger effect = lower value 0.995 | S. cerevisiae deletion strains, locus YDL035C, strain GPR1, stronger effect = lower value 1.01 | S. cerevisiae deletion strains, locus YDL074C, strain BRE1, stronger effect = lower value 1.02 | S. cerevisiae deletion strains, locus YDL101C, strain DUN1, stronger effect = lower value 1.01 | S. cerevisiae deletion strains, locus YDL185W, strain tfp1, stronger effect = lower value 1.01 | S. cerevisiae deletion strains, locus YDL192W, strain arf1, stronger effect = lower value 1 | S. cerevisiae deletion strains, locus YDR101C, strain arx1, stronger effect = lower value 1.02 | S. cerevisiae deletion strains, locus YDR150W, strain NUM1, stronger effect = lower value 1.01 | S. cerevisiae deletion strains, locus YDR162C, strain NBP2, stronger effect = lower value 1.01 | S. cerevisiae deletion strains, locus YDR318W, strain mcm21, stronger effect = lower value 1 | S. cerevisiae deletion strains, locus YDR388W, stronger effect = lower value 1 | S. cerevisiae deletion strains, locus YDR502C, strain sam2, stronger effect = lower value 0.99 | S. cerevisiae deletion strains, locus YEL061C, strain CIN8, stronger effect = lower value 1.01 | S. cerevisiae deletion strains, locus YER110C, stronger effect = lower value 1 | S. cerevisiae deletion strains, locus YER155C, strain BEM2, stronger effect = lower value 1.01 | S. cerevisiae deletion strains, locus YER167W, strain BCK2, stronger effect = lower value 1.01 | S. cerevisiae deletion strains, locus YGL078C, strain dbp3, stronger effect = lower value 0.999 | S. cerevisiae deletion strains, locus YGL086W, strain mad1, stronger effect = lower value 1 | S. cerevisiae deletion strains, locus YGL248W, strain PDE1, stronger effect = lower value 1 | S. cerevisiae deletion strains, locus YGR078C, strain PAC10, stronger effect = lower value 1.01 | S. cerevisiae deletion strains, locus YGR135W, strain pre9, stronger effect = lower value 0.996 | S. cerevisiae deletion strains, locus YGR229C, strain SMI1, stronger effect = lower value 1 | S. cerevisiae deletion strains, locus YGR252W, strain gcn5, stronger effect = lower value 0.975 | [1] 1.01 and 0.983 | S. cerevisiae deletion strains, locus YHR079C, strain IRE1 (second series), stronger effect = lower value 0.999 | [2] 0.978 | S. cerevisiae deletion strains, locus YHR094C, strain hxt1, stronger effect = lower value 0.999 | S. cerevisiae deletion strains, locus YHR129C, strain ARP1, stronger effect = lower value 1.01 | S. cerevisiae deletion strains, locus YHR200W, strain rpn10, stronger effect = lower value 1.01 | S. cerevisiae deletion strains, locus YIL066C, strain RNR3, stronger effect = lower value 1.01 | S. cerevisiae deletion strains, locus YIL073C, strain SPO22, stronger effect = lower value 1.03 | S. cerevisiae deletion strains, locus YIL125W, strain kgd1, stronger effect = lower value 1 | S. cerevisiae deletion strains, locus YIR030C, strain dcg1, stronger effect = lower value 0.995 | [3] 1.02 and 0.982 | S. cerevisiae deletion strains, locus YJL134W, strain LCB3, stronger effect = lower value 1.01 | S. cerevisiae deletion strains, locus YJL168C, strain set2, stronger effect = lower value 1 | S. cerevisiae deletion strains, locus YJL187C, strain SWE1 (second series), stronger effect = lower value 1.02 | S. cerevisiae deletion strains, locus YJR043C, strain POL32, stronger effect = lower value 1.01 | [4] 0.965 | S. cerevisiae deletion strains, locus YKL009W, strain mrt4, stronger effect = lower value 0.991 | S. cerevisiae deletion strains, locus YKL068W, stronger effect = lower value 1 | S. cerevisiae deletion strains, locus YKL085W, strain MDH1 (second series), stronger effect = lower value 1.01 | S. cerevisiae deletion strains, locus YKL085W, strain MDH1, stronger effect = lower value 1.01 | S. cerevisiae deletion strains, locus YKR001C, strain vps1, stronger effect = lower value 1 | S. cerevisiae deletion strains, locus YLR039C, strain RIC1, stronger effect = lower value 1.05 | S. cerevisiae deletion strains, locus YLR058C, strain SHM2, stronger effect = lower value 1.01 | S. cerevisiae deletion strains, locus YLR102C, strain apc9, stronger effect = lower value 0.996 | [5] 1.01 | S. cerevisiae deletion strains, locus YLR262C, strain YPT6, stronger effect = lower value 1.03 | S. cerevisiae deletion strains, locus YLR268W, strain sec22, stronger effect = lower value 0.998 | S. cerevisiae deletion strains, locus YLR330W, strain CHS5, stronger effect = lower value 1.01 | S. cerevisiae deletion strains, locus YLR342W, strain FKS1 (second series), stronger effect = lower value 1.02 | S. cerevisiae deletion strains, locus YLR371W, strain rom2, stronger effect = lower value 1.01 | S. cerevisiae deletion strains, locus YLR418C, strain cdc73, stronger effect = lower value 0.981 | S. cerevisiae deletion strains, locus YML016C, strain PPZ1, stronger effect = lower value 1.01 | S. cerevisiae deletion strains, locus YML032C, strain rad52, stronger effect = lower value 1.02 | S. cerevisiae deletion strains, locus YML124C, strain tub3, stronger effect = lower value 0.998 | S. cerevisiae deletion strains, locus YMR078C, strain ctf18, stronger effect = lower value 1 | S. cerevisiae deletion strains, locus YMR223W, strain ubp8, stronger effect = lower value 0.985 | S. cerevisiae deletion strains, locus YMR307W, strain GAS1, stronger effect = lower value 0.965 | S. cerevisiae deletion strains, locus YNL067W, strain RPL9B, stronger effect = lower value 1.02 | S. cerevisiae deletion strains, locus YNL128W, strain TEP1, stronger effect = lower value 1.02 | S. cerevisiae deletion strains, locus YNL153C, strain GIM3, stronger effect = lower value 1.02 | [6] 0.938 | S. cerevisiae deletion strains, locus YNL233W, strain BNI4, stronger effect = lower value 1 | S. cerevisiae deletion strains, locus YNL250W, strain rad50, stronger effect = lower value 0.996 | S. cerevisiae deletion strains, locus YNL271C, strain bni1, stronger effect = lower value 0.992 | S. cerevisiae deletion strains, locus YNL298W, strain CLA4, stronger effect = lower value 1 | S. cerevisiae deletion strains, locus YNL307C, strain MCK1, stronger effect = lower value 1 | S. cerevisiae deletion strains, locus YNR052C, strain pop2, stronger effect = lower value 1.01 | S. cerevisiae deletion strains, locus YOL012C, strain htz1 0.693 | S. cerevisiae deletion strains, locus YOL147C, strain pex11, stronger effect = lower value 0.999 | S. cerevisiae deletion strains, locus YOR061W, strain CKA2, stronger effect = lower value 1.01 | S. cerevisiae deletion strains, locus YOR069W, strain VPS5, stronger effect = lower value 1.01 | S. cerevisiae deletion strains, locus YOR136W, strain idh2, stronger effect = lower value 0.999 | S. cerevisiae deletion strains, locus YOR144C, strain elg1, stronger effect = lower value 0.998 | S. cerevisiae deletion strains, locus YOR184W, strain ser1, stronger effect = lower value 1.01 | [7] 0.965 | S. cerevisiae deletion strains, locus YOR316C, strain cot1, stronger effect = lower value 0.997 | S. cerevisiae deletion strains, locus YPL241C, strain CIN2, stronger effect = lower value 1.01 | [8] 0.973 | S. cerevisiae deletion strains, locus YPR119W, strain clb2, stronger effect = lower value 1 | S. cerevisiae deletion strains, locus YPR141C, strain kar3, stronger effect = lower value 0.985 | S. cerevisiae deletion strains, locus YPR163C, strain tif3, stronger effect = lower value 1.01 | S. cerevisiae deletion strains, locus YPR167C, strain met16, stronger effect = lower value 1 | S. cerevisiae deletion strains, strain wtn01, stronger effect = lower value 0.979 | S. cerevisiae strains, strain wild type, stronger effect = lower value 1.01

CN1[C@@H]2CC[C@@H]1CC(O)C2 (some centres not stated)
inactive: [1] 1.03 | [2] 1.04 | [3] 1.05 | [4] 0.983 | [5] 0.98 | [6] 0.986 | [7] 1.01 | [8] 1.06
